Targets with a hit are over-represented here; the source holds about 8,800 in all. About 0.5% of all pairs of compound and target were hits.
Legend:
Assay in all cases: log2 fold change, soluble protein after heating vs DMSO (PISA); higher = thermal stabilisation; K562 lysate, 10 uM; active = over 0.2 and 3.5 SD of the protein, either way, in both replicates (recomputed)
[1] = compound: C1=CC=C(C=C1)[C@H](COC2=CC3=C(C=C2)NC(=O)N3)NC(=O)C4=CC=CN(C4=O)CC5=CC(=C(C=C5)F)F
How it was run: (§1)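 Soluble protein was defined as the supernatant remaining after 21,000xg for 90 min, following pooling of heated aliquots and adjustment to 0.5% NP-40 at 4°C. Before that, crude K562 extract at 1 mg/mL protein in PBS pH 7.4 with 1 mM MgCl2 was treated with 10 μM compound for 30 min and heated for 3 min across 48°C-58°C. Quantification used TMTpro 16plex LC-MS/MS with channel sums equalised, and values are log-two fold changes in thermal stability relative to solvent controls from duplicates.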

[2] = compound: CC1=C(SC2=C1C(=N[C@H](C3=NN=C(N32)C)CC(=O)N)C4=CC=C(C=C4)Cl)C
How it was run: as §1

[3] = compound: CC1=C2C(=CC=C1)N=C(N(C2=O)C3=CC=CC=C3C)CN4C=NC5=C(N=CN=C54)N
How it was run: as §1

[4] = compound: Cc1sc2c(c1C)C(c1ccc(Cl)cc1)=N[C@@H](CC(=O)OC(C)(C)C)c1nnc(C)n1-2
How it was run: as §1

[5] = compound: c1ccc([C@@H]2C[C@H]2NC2CCNCC2)cc1
How it was run: as §1

Measured: log2 fold change

C8orf37 (UniProt Q96NL8)
inactive: [1] 0.072 | [2] -0.08 | [3] -0.094 | [4] -0.008 | [5] 0.141

CEP41 (UniProt Q9BYV8)
inactive: [1] -0.026 | [2] -0.06 | [3] -0.106 | [4] -0.068 | [5] -0.045

CAMLG (UniProt P49069)
inactive: [1] 0.058 | [2] 0.003 | [3] 0.018 | [4] 0.05 | [5] 0.074

CALM2 (UniProt P0DP24)
inactive: [1] -0.07 | [2] -0.177 | [3] 0.009 | [4] -0.088 | [5] -0.001

CBR1 (UniProt P16152)
inactive: [1] 0.03 | [2] -0.004 | [3] 0.013 | [4] -0.021 | [5] -0.056

CCDC22 (UniProt O60826)
inactive: [1] -0.009 | [2] 0 | [3] -0.044 | [4] 0.053 | [5] 0.032

CHCHD4 isoform 2 (UniProt Q8N4Q1)
UniProt Q8N4Q1, sequence (Q8N4Q1 whole entry, looked up): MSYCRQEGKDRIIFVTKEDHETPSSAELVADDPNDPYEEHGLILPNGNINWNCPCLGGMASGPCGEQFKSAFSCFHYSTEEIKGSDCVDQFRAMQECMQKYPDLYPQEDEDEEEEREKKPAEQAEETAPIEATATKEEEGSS
inactive: [1] 0.04 | [2] -0.076 | [3] -0.101 | [4] -0.189 | [5] -0.168

CDK2 (UniProt P24941)
inactive: [1] 0.006 | [2] 0.004 | [3] -0.039 | [4] 0.076 | [5] -0.028

CCNH (UniProt P51946)
inactive: [1] -0.028 | [2] -0.004 | [3] 0.022 | [4] -0.039 | [5] -0.01

CBX5 (UniProt P45973)
UniProt P45973, sequence (P45973 whole entry, looked up): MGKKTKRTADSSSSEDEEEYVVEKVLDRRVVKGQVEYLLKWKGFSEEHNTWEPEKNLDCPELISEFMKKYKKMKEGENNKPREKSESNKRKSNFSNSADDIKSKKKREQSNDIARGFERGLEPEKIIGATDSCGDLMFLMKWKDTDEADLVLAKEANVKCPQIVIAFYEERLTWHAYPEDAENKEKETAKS
inactive: [1] 0.04 | [2] -0.002 | [3] -0.038 | [4] 0.031 | [5] -0.135

ATG13 isoform 2 (UniProt O75143)
inactive: [1] 0.001 | [2] 0.026 | [3] 0.055 | [4] 0.045 | [5] -0.166

CHAC2 (UniProt Q8WUX2)
active: [5] 0.344
inactive: [1] 0.079 | [2] 0.005 | [3] 0.028 | [4] -0.025

ATXN2 (UniProt F8WB05)
inactive: [1] -0.17 | [2] 0.212 | [3] 0.146 | [4] 0.004 | [5] 0.022

CDK5RAP2 (UniProt Q96SN8)
inactive: [1] 0.018 | [2] 0.038 | [3] 0.041 | [4] -0.026 | [5] 0.072

ATG4A (UniProt Q8WYN0)
inactive: [1] 0.008 | [2] 0.022 | [3] 0.068 | [4] -0.01 | [5] -0.103

CDK9 isoform 2 (UniProt P50750)
UniProt P50750, sequence (P50750 whole entry, looked up): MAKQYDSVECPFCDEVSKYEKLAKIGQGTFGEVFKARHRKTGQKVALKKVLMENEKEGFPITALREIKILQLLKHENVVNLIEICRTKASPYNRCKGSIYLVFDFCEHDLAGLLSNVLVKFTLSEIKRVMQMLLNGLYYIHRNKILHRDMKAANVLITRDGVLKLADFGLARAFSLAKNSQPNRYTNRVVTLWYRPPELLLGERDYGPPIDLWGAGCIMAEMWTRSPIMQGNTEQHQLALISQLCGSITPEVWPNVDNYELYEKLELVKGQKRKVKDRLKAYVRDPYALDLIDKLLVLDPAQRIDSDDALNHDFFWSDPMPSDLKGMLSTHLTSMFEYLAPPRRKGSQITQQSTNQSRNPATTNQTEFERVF
inactive: [1] -0.001 | [2] -0.043 | [3] -0.015 | [4] -0.008 | [5] -0.114

ATE1 isoform 2 (UniProt O95260)
inactive: [1] -0.015 | [2] -0.008 | [3] -0.004 | [4] 0.009 | [5] -0.087

ATG10 (UniProt Q9H0Y0)
inactive: [1] 0.008 | [2] 0 | [3] -0.057 | [4] 0.047 | [5] 0.076

CASP9 (UniProt P55211)
UniProt P55211, sequence (P55211 whole entry, looked up): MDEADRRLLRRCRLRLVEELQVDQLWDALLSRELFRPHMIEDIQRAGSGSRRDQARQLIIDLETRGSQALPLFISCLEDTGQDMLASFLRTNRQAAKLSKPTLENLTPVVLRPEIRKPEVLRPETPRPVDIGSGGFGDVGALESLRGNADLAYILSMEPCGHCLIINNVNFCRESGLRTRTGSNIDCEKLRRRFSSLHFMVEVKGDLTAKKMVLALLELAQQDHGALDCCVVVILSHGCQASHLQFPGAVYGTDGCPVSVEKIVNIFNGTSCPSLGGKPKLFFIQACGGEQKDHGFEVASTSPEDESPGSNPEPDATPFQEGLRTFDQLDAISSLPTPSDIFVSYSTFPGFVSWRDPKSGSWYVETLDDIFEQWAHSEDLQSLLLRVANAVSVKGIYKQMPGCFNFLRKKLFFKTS
inactive: [1] 0.041 | [2] -0.024 | [3] 0.019 | [4] -0.05 | [5] -0.048

CHCHD2 (UniProt Q9Y6H1)
inactive: [1] -0.123 | [2] -0.043 | [3] -0.015 | [4] 0.062 | [5] -0.01

ATAD3B (UniProt Q5T9A4)
inactive: [1] 0.082 | [2] -0.033 | [3] -0.021 | [4] 0.047 | [5] 0.172

CDK17 isoform 2 (UniProt Q00537)
inactive: [1] 0.072 | [2] 0.099 | [3] 0.109 | [4] 0.072 | [5] -0.146

CDK1 (UniProt P06493)
inactive: [1] 0.037 | [2] -0.009 | [3] 0.042 | [4] 0.021 | [5] 0.018

CDC25C (UniProt P30307)
inactive: [1] 0.018 | [2] -0.011 | [3] 0.023 | [4] 0.07 | [5] 0.027

ATP6V1B1 (UniProt P15313)
inactive: [1] 0.023 | [2] 0.004 | [3] 0.004 | [4] -0.023 | [5] -0.157

CDK5 (UniProt Q00535)
inactive: [1] -0.01 | [2] -0.03 | [3] -0.021 | [4] 0.002 | [5] -0.02

BRD4 (UniProt O60885)
inactive: [1] 0.022 | [3] 0.003 | [5] -0.015
active: [2] 0.868 | [4] 0.415

C1orf112 (UniProt Q9NSG2)
inactive: [1] 0.066 | [2] -0.011 | [3] -0.007 | [4] 0.066 | [5] -0.345

CHD4 isoform 2 (UniProt Q14839)
inactive: [1] 0 | [2] 0.003 | [3] 0.029 | [4] 0.021 | [5] 0.009

BTAF1 (UniProt O14981)
inactive: [1] 0.013 | [2] 0 | [3] -0.005 | [4] 0.04 | [5] -0.02

AVEN (UniProt Q9NQS1)
inactive: [1] 0.205 | [2] 0.025 | [3] 0.003 | [4] 0.013 | [5] -0.058

CDKN1C (UniProt P49918)
UniProt P49918, sequence (P49918 whole entry, looked up): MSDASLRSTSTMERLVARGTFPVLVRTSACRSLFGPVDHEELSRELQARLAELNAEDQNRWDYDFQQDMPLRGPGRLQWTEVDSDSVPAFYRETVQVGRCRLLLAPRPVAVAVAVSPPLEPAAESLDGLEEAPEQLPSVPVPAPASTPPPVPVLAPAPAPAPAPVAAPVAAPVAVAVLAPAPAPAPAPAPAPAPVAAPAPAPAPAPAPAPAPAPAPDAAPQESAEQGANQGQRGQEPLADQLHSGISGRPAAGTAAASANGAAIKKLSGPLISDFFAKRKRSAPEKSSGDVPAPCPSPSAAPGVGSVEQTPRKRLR
inactive: [1] 0.035 | [2] -0.012 | [3] 0.185 | [4] 0.094 | [5] 0.025

BCKDK (UniProt O14874)
inactive: [1] -0.036 | [2] -0.007 | [3] -0.037 | [4] 0.016 | [5] 0.012

CEP152 (UniProt O94986)
inactive: [1] 0.024 | [2] -0.236 | [3] 0.01 | [4] 0.008 | [5] -0.028

BRD3 (UniProt Q15059)
UniProt Q15059, sequence (Q15059 whole entry, looked up): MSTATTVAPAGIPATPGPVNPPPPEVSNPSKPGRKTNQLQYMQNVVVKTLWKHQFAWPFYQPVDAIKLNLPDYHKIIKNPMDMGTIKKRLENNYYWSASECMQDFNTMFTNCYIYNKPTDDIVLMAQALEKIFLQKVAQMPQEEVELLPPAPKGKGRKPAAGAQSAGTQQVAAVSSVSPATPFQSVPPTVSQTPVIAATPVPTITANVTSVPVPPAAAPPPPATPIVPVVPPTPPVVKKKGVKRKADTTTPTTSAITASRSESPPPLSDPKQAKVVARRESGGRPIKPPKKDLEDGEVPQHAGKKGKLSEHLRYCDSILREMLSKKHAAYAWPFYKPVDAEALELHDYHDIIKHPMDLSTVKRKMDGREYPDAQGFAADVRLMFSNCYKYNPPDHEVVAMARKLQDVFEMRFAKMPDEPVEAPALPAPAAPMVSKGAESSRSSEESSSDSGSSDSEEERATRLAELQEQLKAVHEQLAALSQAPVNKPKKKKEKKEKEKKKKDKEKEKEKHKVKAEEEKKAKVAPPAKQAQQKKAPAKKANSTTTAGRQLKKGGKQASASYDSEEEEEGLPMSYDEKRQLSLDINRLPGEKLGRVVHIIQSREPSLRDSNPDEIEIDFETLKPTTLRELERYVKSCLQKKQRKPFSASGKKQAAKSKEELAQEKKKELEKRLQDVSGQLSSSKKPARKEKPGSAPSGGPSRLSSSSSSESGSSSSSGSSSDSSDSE
inactive: [1] 0.027 | [3] 0.112 | [5] -0.167
active: [2] 0.631 | [4] 0.5

CAMK2G isoform 8 (UniProt Q13555)
inactive: [1] 0.048 | [2] -0.063 | [3] -0.053 | [4] -0.007 | [5] -0.037

C18orf25 (UniProt Q96B23)
inactive: [1] 0.013 | [2] -0.035 | [3] 0.043 | [4] 0.017 | [5] -0.033

CDC42EP4 (UniProt Q9H3Q1)
UniProt Q9H3Q1, sequence (Q9H3Q1 whole entry, looked up): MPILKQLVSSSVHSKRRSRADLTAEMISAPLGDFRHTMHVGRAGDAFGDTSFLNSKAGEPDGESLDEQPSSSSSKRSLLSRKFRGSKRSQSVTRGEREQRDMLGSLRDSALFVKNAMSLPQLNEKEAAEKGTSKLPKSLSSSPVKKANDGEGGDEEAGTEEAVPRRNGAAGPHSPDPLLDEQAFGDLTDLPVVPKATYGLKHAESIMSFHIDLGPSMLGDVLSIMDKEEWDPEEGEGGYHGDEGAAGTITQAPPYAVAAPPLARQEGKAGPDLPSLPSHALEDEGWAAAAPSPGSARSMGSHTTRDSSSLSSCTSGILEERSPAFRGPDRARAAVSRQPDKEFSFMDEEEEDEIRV
inactive: [1] 0.113 | [2] -0.084 | [3] -0.098 | [4] 0.004 | [5] -0.036

CBFA2T3 (UniProt O75081)
inactive: [1] -0.029 | [2] -0.01 | [3] 0.058 | [4] 0.009 | [5] 0.019

CCDC51 (UniProt Q96ER9)
inactive: [1] -0.063 | [2] 0.023 | [3] -0.029 | [4] 0.014 | [5] 0.157

ATP2B4 (UniProt P23634)
inactive: [1] -0.021 | [2] 0.036 | [3] 0.059 | [4] 0.029 | [5] -0.081

BPHL (UniProt Q86WA6)
inactive: [1] 0.284 | [2] 0.038 | [3] -0.028 | [4] 0.158 | [5] 0.014

BCL2L12 (UniProt Q9HB09)
UniProt Q9HB09, sequence (Q9HB09 whole entry, looked up): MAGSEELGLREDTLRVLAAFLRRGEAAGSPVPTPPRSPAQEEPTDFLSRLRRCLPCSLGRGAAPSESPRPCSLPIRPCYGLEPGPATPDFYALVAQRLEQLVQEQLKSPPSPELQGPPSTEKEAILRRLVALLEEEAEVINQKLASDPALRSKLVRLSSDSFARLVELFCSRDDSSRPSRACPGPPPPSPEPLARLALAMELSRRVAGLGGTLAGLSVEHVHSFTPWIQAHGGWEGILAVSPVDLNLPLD
inactive: [1] 0.162 | [2] 0.119 | [3] 0.035 | [4] -0.011 | [5] -0.044

CCNB2 (UniProt O95067)
inactive: [1] -0.005 | [2] 0.026 | [3] 0.047 | [4] 0.048 | [5] 0.033

CHAF1A (UniProt Q13111)
UniProt Q13111, sequence (Q13111 whole entry, looked up): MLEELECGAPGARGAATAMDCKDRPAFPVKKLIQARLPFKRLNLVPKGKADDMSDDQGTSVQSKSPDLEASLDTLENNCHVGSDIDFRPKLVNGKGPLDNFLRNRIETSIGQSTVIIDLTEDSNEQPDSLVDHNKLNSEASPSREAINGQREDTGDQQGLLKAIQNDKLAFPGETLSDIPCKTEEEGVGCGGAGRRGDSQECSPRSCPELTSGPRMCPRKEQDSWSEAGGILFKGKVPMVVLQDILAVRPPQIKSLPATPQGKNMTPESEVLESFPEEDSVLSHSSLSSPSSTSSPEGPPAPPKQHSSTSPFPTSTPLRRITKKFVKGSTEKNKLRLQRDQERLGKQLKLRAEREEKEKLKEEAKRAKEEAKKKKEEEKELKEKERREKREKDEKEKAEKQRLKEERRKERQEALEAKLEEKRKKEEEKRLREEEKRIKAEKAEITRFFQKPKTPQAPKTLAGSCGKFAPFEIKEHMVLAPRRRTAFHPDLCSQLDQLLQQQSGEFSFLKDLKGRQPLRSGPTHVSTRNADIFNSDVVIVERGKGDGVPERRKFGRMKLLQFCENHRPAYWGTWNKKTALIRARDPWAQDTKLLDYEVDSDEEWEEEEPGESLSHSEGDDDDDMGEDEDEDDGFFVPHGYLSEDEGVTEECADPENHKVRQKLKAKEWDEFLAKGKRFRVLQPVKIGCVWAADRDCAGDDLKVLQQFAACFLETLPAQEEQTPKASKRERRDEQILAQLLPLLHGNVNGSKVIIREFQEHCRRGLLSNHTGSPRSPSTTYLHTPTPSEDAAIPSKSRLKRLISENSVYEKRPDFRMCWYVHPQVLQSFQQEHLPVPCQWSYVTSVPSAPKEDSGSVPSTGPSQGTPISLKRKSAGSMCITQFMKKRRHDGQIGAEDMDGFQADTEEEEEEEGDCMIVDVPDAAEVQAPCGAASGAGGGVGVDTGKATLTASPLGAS
inactive: [1] -0.099 | [2] 0.136 | [3] 0.041 | [4] 0.017 | [5] 0.022

BLOC1S6 (UniProt Q9UL45)
UniProt Q9UL45, sequence (Q9UL45 whole entry, looked up): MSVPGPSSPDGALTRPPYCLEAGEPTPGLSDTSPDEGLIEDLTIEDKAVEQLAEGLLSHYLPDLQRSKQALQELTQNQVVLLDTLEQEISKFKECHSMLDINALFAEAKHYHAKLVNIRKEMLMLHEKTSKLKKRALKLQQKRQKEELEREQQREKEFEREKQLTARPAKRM
inactive: [1] -0.078 | [2] 0.035 | [3] -0.04 | [4] -0.046 | [5] 0.021

CEP120 (UniProt Q8N960)
UniProt Q8N960, sequence (Q8N960 whole entry, looked up): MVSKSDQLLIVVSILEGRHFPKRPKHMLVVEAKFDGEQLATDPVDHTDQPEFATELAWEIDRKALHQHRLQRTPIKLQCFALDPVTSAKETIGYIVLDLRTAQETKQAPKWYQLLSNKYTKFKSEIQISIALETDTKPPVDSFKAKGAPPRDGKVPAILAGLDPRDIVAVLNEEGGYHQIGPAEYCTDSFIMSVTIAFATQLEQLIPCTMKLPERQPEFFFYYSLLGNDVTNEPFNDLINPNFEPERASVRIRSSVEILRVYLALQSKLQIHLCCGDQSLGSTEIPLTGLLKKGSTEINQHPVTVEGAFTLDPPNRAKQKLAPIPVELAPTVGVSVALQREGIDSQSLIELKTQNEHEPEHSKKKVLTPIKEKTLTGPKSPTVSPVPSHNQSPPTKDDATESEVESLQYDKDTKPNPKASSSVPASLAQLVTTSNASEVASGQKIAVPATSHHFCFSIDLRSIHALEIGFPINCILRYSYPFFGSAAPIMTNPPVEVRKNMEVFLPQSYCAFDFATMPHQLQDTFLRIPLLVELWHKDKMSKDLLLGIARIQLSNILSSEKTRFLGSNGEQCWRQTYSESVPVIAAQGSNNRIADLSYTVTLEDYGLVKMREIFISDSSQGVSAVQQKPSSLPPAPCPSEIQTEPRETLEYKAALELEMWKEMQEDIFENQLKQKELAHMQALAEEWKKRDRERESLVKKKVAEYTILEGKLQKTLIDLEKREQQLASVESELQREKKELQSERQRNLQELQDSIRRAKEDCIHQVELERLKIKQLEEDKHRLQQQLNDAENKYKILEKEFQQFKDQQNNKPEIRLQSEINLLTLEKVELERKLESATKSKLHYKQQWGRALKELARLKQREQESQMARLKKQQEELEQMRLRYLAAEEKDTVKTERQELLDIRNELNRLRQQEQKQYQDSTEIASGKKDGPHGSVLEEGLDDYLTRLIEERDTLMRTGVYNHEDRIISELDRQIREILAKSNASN
inactive: [1] -0.074 | [2] 0.097 | [3] 0.145 | [4] -0.169 | [5] 0.184

C15orf41 (UniProt Q9Y2V0)
inactive: [1] 0.111 | [2] -0.007 | [3] 0.029 | [4] 0.084 | [5] -0.008

AURKAIP1 (UniProt Q9NWT8)
inactive: [1] 0.05 | [2] 0.032 | [3] -0.014 | [4] 0.024 | [5] 0.034

BORCS5 (UniProt Q969J3)
inactive: [1] -0.12 | [2] 0 | [3] -0.015 | [4] -0.005 | [5] -0.011

CDK13 (UniProt Q14004)
inactive: [1] -0.091 | [2] -0.031 | [3] -0.052 | [4] 0.049 | [5] 0.052

CARNMT1 (UniProt Q8N4J0)
inactive: [1] 0.032 | [2] -0.003 | [3] 0.072 | [4] -0.039 | [5] -0.174

CES2 isoform 4 (UniProt O00748)
inactive: [1] 0.129 | [2] 0.159 | [3] -0.089 | [4] 0.093 | [5] -0.07

Reference: the supplement of paper PMC10849652
